High-throughput results deposited in PubChem BioAssay by several laboratories.
Compounds with a hit are over-represented: about 4.5% of the library has one in this group of screens.
ZTA counter = ZTA (EBV) inhibition in EBNA-1 counter-screen | inhibition, % at 11 µM | P03206 | hit rate 0.15% among 320,000 | ZTA-DNA binding, fluorescence polarization; in the data active means inhibition above about 33%
TPT1 inh = inhibitors of Candida albicans tRNA 2'-phosphotransferase TPT1 | recombinant caTPT1, FP RNA substrate dephosphorylation | inhibition, % at 5 µM | hit rate 0.81% among 300,000;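 active means inhibition above the mean of all tested compounds plus 3 SD, set per screening campaign, cut at about 24% in these data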
NR3A LBD binder = modulates the human NR3A ligand-binding domain. NR3A LBD differential scanning fluorimetry, Tm shift; 0% = protein alone, 100% = glycine-bound protein. Tm shift relative to glycine control, % at 25 µM. hit rate 2.5% among 340,000. AID 1259313;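 active means melting temperature shift of at least 10% of the positive control shift, at one fixed dose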
EBNA-1 inh = blocks EBNA-1 binding to DNA | EBNA-1 DNA binding, fluorescence polarization | inhibition, % at 14.8 µM | hit rate 0.34% among 300,000 | AID 1950; in the data active means inhibition above about 28%
dFosB act-1 = enhances mouse delta FosB homodimer DNA binding; purified delta FosB, TAMRA-CDK5 oligo fluorescence polarization; percent of positive-control signal above neutral wells; P13346; activation, % at 25 µM; hit rate 0.99% among 340,000;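 active means mean activation above about 17%, with every replicate also reaching it, limit read from the data, passing the limit was not always enough; inconclusive means only one of the two conditions met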
Target sequence (P13346 whole entry, looked up): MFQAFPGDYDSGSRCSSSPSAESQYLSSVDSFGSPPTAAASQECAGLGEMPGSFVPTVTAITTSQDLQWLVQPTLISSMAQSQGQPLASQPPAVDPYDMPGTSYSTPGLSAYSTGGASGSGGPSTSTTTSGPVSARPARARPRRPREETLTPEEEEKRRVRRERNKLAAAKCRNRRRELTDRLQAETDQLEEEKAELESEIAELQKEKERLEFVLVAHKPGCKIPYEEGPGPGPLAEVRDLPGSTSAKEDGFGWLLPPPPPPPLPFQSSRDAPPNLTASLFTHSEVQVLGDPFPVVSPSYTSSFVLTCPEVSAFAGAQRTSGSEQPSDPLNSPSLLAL
Rpn11 block = inhibitors of human proteasome Rpn11 | inhibition, % at 20 µM | hit rate 0.59% among 360,000 | human 26S proteasome, Ub4-pepOG fluorescence polarization; 20S core pre-blocked with epoxomicin;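 active means inhibition at 20 µM, scaled to each plate's controls, above about 33%, limit read from the data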
Target sequence (O00487 whole entry, looked up): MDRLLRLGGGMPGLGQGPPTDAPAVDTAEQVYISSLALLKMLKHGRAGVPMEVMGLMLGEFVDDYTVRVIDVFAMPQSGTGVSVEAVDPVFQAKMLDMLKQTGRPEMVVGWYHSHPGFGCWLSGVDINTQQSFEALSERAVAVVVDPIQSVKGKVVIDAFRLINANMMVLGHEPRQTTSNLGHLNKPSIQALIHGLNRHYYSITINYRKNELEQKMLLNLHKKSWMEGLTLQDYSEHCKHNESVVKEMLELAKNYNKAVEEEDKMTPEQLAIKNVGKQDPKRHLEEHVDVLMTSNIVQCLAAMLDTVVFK
dFosB act-2 = enhances mouse delta FosB homodimer binding to DNA. shares compounds with dFosB act-1. purified delta FosB, TAMRA-CDK5 oligo fluorescence polarization; normalised: neutral wells 0, positive control 100. activation, % at 24.9 µM. 2,400 tested, under 10 active. AID 588690;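 active means highest replicate activation at or above 34% and every replicate reaching that threshold; inconclusive means meets only one of the two criteria; inactive means meets neither criterion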;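 further: higher polarization means more probe DNA bound by delta FosB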
Of the large screens only hits and unclear results are named; the others gave an inactive call (follow-up assays come after a bar, where shown).

CCOc1ccc2[nH]c3nc(SCC(=O)NC4CC4)nnc3c2c1	none
COc1ccc(-n2nc(C(=O)NCC(=O)Nc3cccc(Cl)c3)c3ccccc3c2=O)cc1	dFosB act-1 39 | dFosB act-2 inactive
CCOc1ccc(C(=O)N/N=C/c2cc([N+](=O)[O-])cs2)cc1	dFosB act-1 21 | dFosB act-2 inactive
Cc1ccc(NC(=O)Cn2c(=O)n(CCCCC(=O)NCc3ccco3)c(=O)c3ccccc32)cc1	dFosB act-1 31 | dFosB act-2 inactive
Cc1ccc(C(=O)O)cc1NC(=O)Nc1ccc2c(c1)OCO2	none
Cc1ccccc1OCC(=O)Nc1cc(S(=O)(=O)N2CCCCC2)ccc1N1CCN(C)CC1	none
Cc1nc2c(sc(=S)n2Cc2ccco2)c(=O)n1CC(=O)Nc1ccccc1	dFosB act-1 34 | dFosB act-2 inactive
O=C(CN1CCN(Cc2cccc(F)c2)CC1)Nc1ccccc1F	none
CCSc1nc2sc3c(c2c(=O)n1-c1ccccc1)CCN(C(C)C)C3	none (no result: ZTA counter, TPT1 inh, EBNA-1 inh)
Cc1ccccc1OCC(=O)OCC(=O)c1ccc(OC(=O)c2ccccc2)cc1	none
C[C@H]1CN([C@@H](C)CO)C(=O)c2cccc(NC(=O)Nc3ccc(C(F)(F)F)cc3)c2O[C@@H]1CN(C)S(=O)(=O)c1ccccc1	NR3A LBD binder 13, dFosB act-1 29 (no result: ZTA counter, TPT1 inh, EBNA-1 inh) | dFosB act-2 inactive
O=C(CN1C(=O)S/C(=C\c2ccccc2)C1=O)NNC(=O)c1ccccc1O	dFosB act-1 48 | dFosB act-2 inactive
N#CCC(=O)N1CC2(CC(c3cccc(NC(=O)COc4ccc(Cl)cc4)c3)=NO2)C[C@@H]1C(N)=O (stereo partly specified)	none
COc1ccc(OCC(=O)Nc2nc3cc4c(cc3s2)OCCO4)cc1	dFosB act-1 47 (no result: ZTA counter, TPT1 inh, EBNA-1 inh) | dFosB act-2 inactive
Cc1ccc(S(=O)(=O)N2CCN(S(=O)(=O)c3c(C)n[nH]c3C)CC2)cc1C	dFosB act-1 32 (no result: TPT1 inh, EBNA-1 inh) | dFosB act-2 inactive
COc1cc(OC)c(NC(=O)c2sc3ncn(CC(=O)N4CCN(c5ccccn5)CC4)c(=O)c3c2C)cc1Cl	dFosB act-1 24 | dFosB act-2 inactive
Cc1ccc(NC(=O)Cn2c(=O)n(Cc3ccco3)c(=O)c3ccccc32)c(C)c1	dFosB act-1 32 | dFosB act-2 inactive
COc1ccccc1NC(=O)Nc1nnc(CC(=O)Nc2cccc(C)c2)s1	dFosB act-1 31.6 | dFosB act-2 inactive
CCc1nnc(NC(=O)c2ccc(-c3cccc(C(F)(F)F)c3)o2)s1	dFosB act-1 19 | dFosB act-2 inactive
Cn1c(Cc2cccs2)nnc1SC/C=C/c1ccccc1	none
Nc1nc(N)c2c(ccc3nccc32)[nH]1	dFosB act-1 36 | dFosB act-2 inactive
Cc1sc(NC(=O)Cn2c(=O)oc3ccccc32)nc1-c1ccc(Cl)cc1	dFosB act-1 40 | dFosB act-2 inactive
CCc1n[nH]c(=S)n1/N=C/c1cc(Br)c(OC)cc1OC	none
CCN(CC)CCN(C(=O)c1ccc(C(=O)c2ccccc2)cc1)c1nc2c(OC)cccc2s1	dFosB act-1 33 | dFosB act-2 inactive
O=C(N/N=C/c1ccccc1Br)c1ccc(CSc2cccc3cccnc23)cc1	dFosB act-1 28 | dFosB act-2 inactive
Cc1cccc(C(=O)NC(C(=O)Nc2ccccc2N2CCOCC2)C(C)C)c1 (stereo unspecified)	none
CCOc1ccc(-c2c(C(=O)N/N=C/c3cccc(Br)c3)nnn2-c2nonc2N)cc1	NR3A LBD binder 17, dFosB act-1 55 | dFosB act-2 inactive
O=C(/C=C/c1cccnc1)c1ccc(NC(=O)c2cccc(Br)c2)cc1	NR3A LBD binder 26, dFosB act-1 46 | dFosB act-2 inactive
CCN(CC)CCNC(=O)c1ccc(NC(=O)/C=C/c2cc(OC)c(OC)c(OC)c2)cc1	dFosB act-1 52 | dFosB act-2 inactive
Cc1ccc2nc(NC(=O)c3ccc(Cl)s3)sc2c1	NR3A LBD binder 20, dFosB act-1 26 | dFosB act-2 inactive
CCOc1ccc(NC(=S)N2CCc3cc(OC)c(OC)cc3C2COc2ccc3c(C)cc(=O)oc3c2)cc1 (stereo unspecified)	dFosB act-1 50 | dFosB act-2 inactive
COc1ccc2cc(CN(CC3COCCO3)S(=O)(=O)c3ccc(Cl)cc3)c(=O)[nH]c2c1 (stereo unspecified)	dFosB act-1 39 | dFosB act-2 inactive
C=CC[C@H](CC(=O)NCCO)C(=O)N[C@@H](COC(=O)[C@H](CC=C)CC(=O)OC(C)(C)C)Cc1c[nH]c2ccccc12	none (no result: ZTA counter, TPT1 inh, EBNA-1 inh)
COc1cccc(CNC(=O)Cn2nc(C)c3c(C)n(-c4ccc(C)cc4)nc3c2=O)c1OC	none
Nc1ccc(Cl)c(S(=O)(=O)Nc2ccc(Cl)cc2)c1	none
CC(C)c1ccc(/C=C2\NC(=S)N(Cc3cccnc3)C2=O)cc1	none
CCN1CCN(c2nc3c(C)cccn3c(=O)c2/C=C(\C#N)S(=O)(=O)c2ccc(Cl)cc2)CC1	dFosB act-1 48 | dFosB act-2 inactive
NC(=O)c1nsc(C(=O)N(c2ccccc2F)C(C(=O)NCc2ccccc2)c2ccc(O)cc2)c1N (stereo unspecified)	dFosB act-1 32 | dFosB act-2 inactive
O=C(COC(=O)/C=C/c1cccc(Br)c1)NCc1cccs1	dFosB act-1 46 (no result: ZTA counter, TPT1 inh, EBNA-1 inh) | dFosB act-2 inactive
Cc1ccc(Nc2nc(N)nc(CSc3nnc(-c4ccncc4)o3)n2)cc1	dFosB act-1 66.0 | dFosB act-2 inactive
O=C(CC1S/C(=N/N=C/c2c[nH]c3ccc(OCc4ccccc4)cc23)NC1=O)Nc1ccccc1 (stereo unspecified)	NR3A LBD binder 22.9, dFosB act-1 32.5 | dFosB act-2 inactive
COc1ccc(/C=N/NC(=O)c2ccc(COc3cccc4cccnc34)cc2)cc1OC	dFosB act-1 19 | dFosB act-2 inactive
COc1ccccc1CC1(C)C(=O)Nc2c(Cl)cccc21 (stereo unspecified)	none (no result: ZTA counter, TPT1 inh, NR3A LBD binder, EBNA-1 inh, dFosB act-1)
Cc1cc(=O)n2nc(N3CCC(C(=O)NCc4cccc(Cl)c4)CC3)sc2n1	none
Cc1ccccc1NC(=O)Cn1cnc2c(oc3ccccc32)c1=O	none
CN(C)c1ccc(C=c2c3cc([N+](=O)[O-])ccc3n3c2cc(-c2ccccc2)[n+]3C)cc1	none (no result: ZTA counter, TPT1 inh, EBNA-1 inh)
C/C(=N\NC(=O)c1ccc(CN(C)S(=O)(=O)c2ccc(C)cc2)cc1)c1ccc(OC(F)F)cc1	dFosB act-1 26 | dFosB act-2 inactive
COc1cc(NC(=O)c2ccc3c(=O)n(Cc4ccco4)c(=S)[nH]c3c2)cc(OC)c1OC	dFosB act-1 30.8 | dFosB act-2 inactive
NS(=O)(=O)c1ccc(CCNC(=O)COC(=O)/C=C/c2ccc(Cl)cc2)cc1	dFosB act-1 21 | dFosB act-2 inactive
COc1cc(C(=O)Nc2nc3ccc(S(C)(=O)=O)cc3s2)cc(OC)c1C	dFosB act-1 30 | dFosB act-2 inactive
CC1(C)OC(=O)C(=CNNc2c(Cl)cc(Cl)cc2Cl)C(=O)O1	none
CN1CCN(C(=O)c2cc(-c3cccc(Cl)c3)on2)CC1	none
